Screens as filed in PubChem BioAssay.
TRPV1 ag: activates the human vanilloid receptor TRPV1. activation, % at 8.33 µM. TRPV1-expressing cells, Fluo-8 calcium influx, agonist mode. Q8NER1. hit rate 0.19% among 320,000; in the data active = activation above about 80%; inconclusive = between about 30% and that limit; also: 0% is about no effect
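Cells expressing TRPV1 were dye-loaded with Fluo-8 and read kinetically: 10 s baseline, 3 min after compound (agonist portion), then 2 min after EC20 capsaicin (allosteric enhancer portion). Calcium-bound dye fluorescence at 480/520 nm.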
TRPV1 PAM: human TRPV1 potentiation; TRPV1-expressing cells, Fluo-8 calcium influx, capsaicin EC20 potentiation; potentiation, % at 8.33 µM; hit rate 0.02% among 320,000; in the data active = potentiation above about 80%; inconclusive = between about 30% and that limit; also: 0% is about no effect
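TRPV1-expressing cells were cultured overnight at 35.5C and loaded with Fluo-8 calcium dye for 40 to 90 min at room temperature. After a 10 s baseline, compound was added and calcium influx was read kinetically for 3 min (ex 480/em 520 nm).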
KCNH2 WT inh: KCNH2 (human, wildtype) channel inhibition; hit rate 0.37% among 340,000; activity change, % at 1.84 µM; Q12809; U2OS, BacMam KCNH2, thallium flux FluxOr; hits give low values;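 active = maximum activity change below -70%; inconclusive = maximum activity change between -70% and -50%; inactive = maximum activity change above -50%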; also: % is scaled to controls: 0 for no effect and ±100 for the full control effect
Target sequence (Q12809 whole entry, looked up): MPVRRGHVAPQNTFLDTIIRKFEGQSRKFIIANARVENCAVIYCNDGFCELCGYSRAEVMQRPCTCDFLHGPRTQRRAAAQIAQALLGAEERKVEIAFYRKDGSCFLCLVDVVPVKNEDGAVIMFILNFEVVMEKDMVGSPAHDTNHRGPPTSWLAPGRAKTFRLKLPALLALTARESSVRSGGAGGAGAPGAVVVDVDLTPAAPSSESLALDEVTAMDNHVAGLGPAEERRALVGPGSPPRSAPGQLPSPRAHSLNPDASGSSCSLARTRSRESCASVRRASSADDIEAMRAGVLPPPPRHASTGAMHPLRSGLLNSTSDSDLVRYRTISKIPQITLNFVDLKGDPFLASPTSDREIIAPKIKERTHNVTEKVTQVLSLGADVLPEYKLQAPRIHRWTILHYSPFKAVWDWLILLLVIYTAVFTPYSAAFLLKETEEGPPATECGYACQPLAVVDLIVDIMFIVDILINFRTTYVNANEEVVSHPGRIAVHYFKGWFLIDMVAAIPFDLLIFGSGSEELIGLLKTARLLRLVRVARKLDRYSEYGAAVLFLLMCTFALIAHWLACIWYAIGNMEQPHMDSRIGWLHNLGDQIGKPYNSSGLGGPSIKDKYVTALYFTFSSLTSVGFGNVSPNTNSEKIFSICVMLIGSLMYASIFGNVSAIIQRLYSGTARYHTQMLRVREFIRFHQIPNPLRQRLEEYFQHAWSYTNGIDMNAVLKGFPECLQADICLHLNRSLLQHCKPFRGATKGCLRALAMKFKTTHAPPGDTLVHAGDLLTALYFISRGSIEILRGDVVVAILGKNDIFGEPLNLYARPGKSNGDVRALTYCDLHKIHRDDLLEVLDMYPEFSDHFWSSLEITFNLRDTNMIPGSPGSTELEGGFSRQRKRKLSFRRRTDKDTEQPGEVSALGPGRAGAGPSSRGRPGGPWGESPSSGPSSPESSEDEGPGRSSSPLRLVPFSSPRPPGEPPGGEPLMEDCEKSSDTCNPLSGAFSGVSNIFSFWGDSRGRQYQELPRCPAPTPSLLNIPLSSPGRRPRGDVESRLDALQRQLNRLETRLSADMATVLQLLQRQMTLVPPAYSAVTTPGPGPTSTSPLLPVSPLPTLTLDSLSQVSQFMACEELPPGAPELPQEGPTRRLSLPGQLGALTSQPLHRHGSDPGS
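U2OS cells were transduced with wild-type KCNH2 virus (2.03 x 10^8 / mL) for 4 h at room temperature, then cultured overnight at 37 C. Thallium flux was read with FluxOr dye. Rate constants were normalized to DMSO controls.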
KCNH2 3.1 block: blocks the human KCNH2 3.1 channel isoform. activity change, % (tested at about 1.8 µM). hit rate 0.95% among 340,000. U2OS KCNH2 3.1, thallium flux FluxOr; hits give low values;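 active = maximum activity change below -70%; inconclusive = maximum activity change from -70% to -50%; inactive = maximum activity change above -50%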;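 also: thallium influx rate constant from kinetic fluorescence after stimulation buffer; % is scaled to controls: 0 for no effect and ±100 for the full control effect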
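Thallium flux read-out: FluxOr dye with Red40 quencher in HBSS/HEPES, 45 min at RT. Rate constants from kinetic reads were normalized to positive and negative DMSO controls. Cells: U2OS virally expressing the 3.1 isoform.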
An asterisk follows results filed as active; u = inconclusive; x = no result shown. Rows were chosen to be rich in hits. Some 1.3% of all compounds tested hit in one or more screens of this group.

SMILES	TRPV1 ag	TRPV1 PAM	KCNH2 WT inh	KCNH2 3.1 block
CCCc1nnc(NC(=O)C23CC4CC(CC(C4)C2)C3)s1	3	-9	1	14
Cc1ccc(CNC(=O)C2CCN(C(=O)Nc3ccccc3)CC2)cc1	9	-10	7	4
COc1cc(NC(=O)c2cc(-c3ccco3)on2)c(OC)cc1Cl	2	6	-26	-81*
CCOC(=O)C1(CCOc2ccccc2)CCN(Cc2ccc(OC)cc2)CC1	x	x	-98*	-120*
COc1ccc(/C=N\NC(=O)c2ccccc2Br)cc1COc1ccc(F)cc1	-3	2	-11	-25
COc1cc(/C=C2\SC(=S)N(Nc3ncc(C(F)(F)F)cc3Cl)C2=O)ccc1O	10	u	-3	-10
O=C(Nc1cccc([N+](=O)[O-])c1)c1cccc(C(=O)Nc2cccc([N+](=O)[O-])c2)c1	3	26	12	u
O=C(Nc1ccnn1C1CCN(Cc2cccnc2)CC1)c1ccccc1Cl	-1	-12	24	-1
COc1ccc(C[C@@H]2CN3C(=NC[C@@H]3Cc3ccc(O)cc3)N2C[C@H](C)NC(=O)CCC2CCCCC2)cc1	-2	8	-89*	13
C[C@H](NC(=O)c1nc[nH]c1C(=O)NCC(=O)OCc1ccccc1)c1ccccc1	2	20	-9	-17
O=C(CN1CCC(n2nnc3cc(F)ccc32)CC1)NC1CC1	1	1	-2	-8
CCN(CC(=O)Nc1c(F)cccc1F)C(=O)c1cc(C)nc2ccccc12	-1	2	-72*	5
Cc1cc(C)cc(NC(=S)Nc2cccc3cnccc23)c1	-1	-4	-228*	-2
CCC(=O)Nc1ccc(C(=O)N/N=C/c2cccnc2)cc1	-1	6	13	12
CNc1oc(-c2ccccc2)nc1C#N	6	-16	-3	-81*
O=C(CN(Cc1ccccc1)C(=O)c1cccc([N+](=O)[O-])c1)Nc1c(Cl)cc(Cl)cc1Cl	-2	2	7	-87*
O=c1c2ccccc2[nH]c(=S)n1CCCN1CCC(Cc2ccccc2)CC1	1	5	-14	-76*
CC(C)O/C(=N/S(=O)(=O)c1ccc(Cl)cc1)c1ccccc1	x	x	-6	15
CC(=O)c1ccc(NC(=O)CSc2nnc(C3CC3)n2C2CC2)cc1	x	x	1	-16
CC1CCCCC1NC(=O)CSc1nnnn1C (stereo unspecified)	2	-7	5	22
CCOC(=O)C1CCCN(C(=S)NC(=O)c2cc(Br)ccc2Cl)C1 (stereo unspecified)	14	5	-9	-6
CCN1C(=O)[C@@H]2[C@H](C1=O)[C@@H]1C(=O)Nc3ccccc3C(=O)N1[C@@H]2c1ccc(Br)cc1	-2	106*	0	-1
Cc1ccc(Nc2cc(C)nc(-c3ccccc3O)n2)cc1	0	5	2	9
COc1ccc(/C=C(/NC(=O)c2ccco2)C(=O)N2CCCCCC2)cc1OC	-1	10	0	x
COc1cccc(NC(=O)NCCCN2CCN(c3ccc(F)cc3)CC2)c1	6	-18	-38	-82*
SMILES	TRPV1 ag	TRPV1 PAM	KCNH2 WT inh	KCNH2 3.1 block
O=C(Nc1ccccc1)/C(=C\c1ccccc1)NC(=O)c1ccco1	0	14	-3	3
COc1cc2[nH]c(C(=O)Nc3ccc(F)cc3)cc2c(OC)c1OC	86*	-6	x	x
CC(C)C[C@H](NC(=O)c1nc[nH]c1C(=O)N1CCNCC1)C(=O)OCc1ccccc1	-1	u	-12	-5
COc1ccc(NC(=O)CSc2n[nH]c(-c3ccccc3)n2)cc1S(N)(=O)=O	0	20	-3	-11
CCc1ccccc1NC(=O)Cn1nc(C(F)(F)F)cc1C1CC1	8	0	-5	-78*
CN1CCN(C2Cc3ccc(F)cc3Sc3cc(F)c(Cl)cc32)CC1 (stereo unspecified)	x	x	-41	-88*
COC(=O)CSc1nnc(Cc2ccccc2)n1-c1ccc(C)cc1	-1	5	-3	-98*
COc1ccc(CNC(=S)Nc2cccc(F)c2)cc1	88*	-7	-17	-1
N#Cc1ccc(S(=O)(=O)N2CCCN(c3nc4ccc(Cl)cc4s3)CC2)cc1	u	-23	-74*	-95*
CCOc1ccc(NC(=O)NCCN2CCN(c3cccc(C)c3C)CC2)cc1	0	26	36	-89*
O=C(Nc1ccc2c(c1)nc1n2CCN(Cc2ccccc2)C1)NC1CCCCC1	-3	-3	-15	-85*
O=C(NCCc1ccncc1)Nc1ccccc1	5	-2	4	5
Cc1cc([N+](=O)[O-])ccc1NC(=O)CN1CCN(Cc2ccccc2)CC1	2	-5	-6	-81*
COc1ccccc1C(=O)Nc1cc2c(cc1C(=O)O)OCCCO2	2	11	-2	-80*
CC1CCC(n2c(=S)[nH]c3ccccc3c2=O)CC1 (stereo unspecified)	-6	-6	-24	6
Cc1ccc(C)c(C(=O)COC(=O)C2CCN(c3ccc(C(F)(F)F)cn3)CC2)c1	1	10	2	-5
Cc1ccc(-n2cc(CNCCCn3cccn3)c(-c3cccc(C)c3)n2)cc1	16	1	u	-81*
Cc1ccc(NC(=O)/C(=C\c2cccc([N+](=O)[O-])c2)NC(=O)c2cccs2)cc1	x	x	4	-84*
COc1ccc(CNCC(=O)Nc2cc(OC)cc(OC)c2)cc1	-10	-23	-5	5
O=[N+]([O-])c1ccc(/C=N/N2CCN(Cc3ccccc3)CC2)cc1	-1	3	-9	-80*
CCN(CC(=O)NCc1ccc(Cl)cc1)C(=O)COc1cccc(Cl)c1	u	1	5	-38
CCCCn1c(N)c(N(CC)C(=O)CCNC(=O)c2ccc(Cl)cc2)c(=O)[nH]c1=O	x	x	-2	3
Cc1c(Cl)cccc1N1C(=O)CC(NNC(=O)c2ccc3c(c2)OCO3)C1=O (stereo unspecified)	x	x	4	2
Cc1ccc2cc(CN(C)S(C)(=O)=O)c(=O)[nH]c2c1	0	0	-2	3
Cc1cccc(C(=O)NCC(=O)OCc2nc(N)nc(Nc3ccccc3C)n2)c1	x	x	10	2
SMILES	TRPV1 ag	TRPV1 PAM	KCNH2 WT inh	KCNH2 3.1 block
Cc1ccc2nc(-c3cccnc3)oc2c1	15	21	-221*	-180*
Cc1cc(C(=O)NC2CC(C)(C)Cc3c2cnn3-c2cccc(F)c2)nn1C (stereo unspecified)	22	-11	0	3
CCC(Sc1nc(-c2ccccc2)c(C#N)c(=O)[nH]1)C(=O)Nc1cc(C)on1 (stereo unspecified)	-2	-13	0	-71*
CC1CCN(Cc2c(C(=O)N/N=C/c3ccc(OC(C)C)cc3)nnn2-c2nonc2N)CC1	9	3	1	-112*
O=C(COC(=O)c1nn(-c2ccccc2C(F)(F)F)cc1O)c1ccc(OC(F)F)cc1	-3	10	-2	-46
Nc1nc(SCC(=O)Nc2ccc(OC(F)(F)F)cc2)[nH]c(=O)c1NC(=O)c1ccc(Br)o1	-7	20	-5	x
O=C(O)c1cc2c(cc1NC(=O)c1ccccc1OC(F)F)OCCCO2	1	2	26	-15
CCn1c(=O)cc(SCC(=O)NCc2cccnc2)c2ccccc21	4	-8	1	-1
Cc1c(C(=O)CN2CCN(c3ccccc3)CC2)c2ccccc2n1C	2	5	u	-10
